Measured values as given in the supplement of paper PMC13380429.

Test system: Vero E6 infected with SARS-CoV-2
Assay: inhibition of SARS-CoV-2 cytopathic effect; higher = more antiviral protection, active = above 15
Details: 48 h

Measured: inhibition of SARS-CoV-2 cytopathic effect

Cc1cnc(C(=O)N[C@H]2CCCCC/C=C\[C@@H]3C[C@@]3(C(=O)NS(=O)(=O)C3CC3)NC(=O)[C@@H]3C[C@@H](Oc4nc5ccccc5c5ccccc45)CN3C2=O)cn1 [paritaprevir]
inactive: 1 nM -1.75% | 8.33 nM -2.06% | 100 nM -0.72% | 833.33 nM 0.24% | 10000 nM 1.71%

CCCCCCCCOc1ccccc1C(=O)Nc1ccc(C(=O)OCC[N+](C)(CC)CC)cc1 [otilonium]
inactive: 1 nM 2.76% | 8.33 nM -0.22% | 100 nM 1.35% | 833.33 nM 1.63% | 10000 nM 0.68%

COc1ccc2ccc(=O)oc2c1CC=C(C)C [osthol]
inactive: 1 nM 2.39% | 8.33 nM 6.22% | 100 nM 1.91% | 833.33 nM 3.87% | 10000 nM 2.49%

O=c1c(O)c(-c2ccc(O)cc2O)oc2cc(O)cc(O)c12 [morin]
inactive: 1 nM -1.74% | 8.33 nM -0.07% | 100 nM -0.4% | 833.33 nM -4.13% | 10000 nM 0.27%

O=C(CO)[C@@H](O)[C@@H](O)[C@H](O)CO [tagatose]
inactive: 1 nM -1.77% | 8.33 nM -0.71% | 100 nM -0.15% | 833.33 nM -0.41% | 10000 nM 0.74%

CO[C@H]1/C=C/O[C@@]2(C)Oc3c(C)c(O)c4c(O)c(cc(O)c4c3C2=O)NC(=O)/C(C)=C\C=C\[C@H](C)[C@H](O)[C@@H](C)[C@@H](O)[C@@H](C)[C@H](OC(C)=O)[C@@H]1C [rifamycin-sv]
inactive: 1 nM 0.74% | 8.33 nM 1.12% | 100 nM 3.4% | 833.33 nM 4.53% | 10000 nM 2.73%
